Source: PubChem (National Center for Advancing Translational Sciences (NCATS))
Hits are enriched below; roughly 5.8% of the tested compounds scored in any of these assays.
Gal4-VP16 FLuc = VP16 counterscreen qHTS for inhibitors of ROR gamma transcriptional activity; Potency, µM (titrated, usually from 53.6 µM), for the others: at the highest dose activity, negative = inhibition, usual class: inhibitors; Drosophila S2 Gal4-VP16 UAS-luciferase, luminescence, 20 h; 310,000 compounds, 3.5% hits;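 also: Gal4-VP16 expression switched on by copper sulfate through the metallothionein promoter; potency is read from the fitted curve at half-maximal effect; % is scaled to controls: 0 for no effect and ±100 for the full control effect; nearly all actives have a fitted effect of over 50% in size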
TRPV1 ag = HTS Assay for Compounds that Act as Agonists of the Vanilloid Receptor 1. TRPV1-expressing cells, Fluo-8 calcium influx, agonist mode. activation, % at 8.33 µM. 320,000 compounds, 0.19% hits. AID 540275, 2011; in the data active = activation above about 80%; inconclusive = between about 30% and that limit; also: 0% is about no effect
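Cells expressing TRPV1 were dye-loaded with Fluo-8 and read kinetically: 10 s baseline, 3 min after compound (agonist portion), then 2 min after EC20 capsaicin (allosteric enhancer portion). Calcium-bound dye fluorescence at 480/520 nm.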
uPA surface inh = qHTS for Inhibitors of Cell Surface uPA Generation. 330,000 compounds, 0.31% hits. Potency, µM (doses to about 38.3 µM), for the others: at the top dose activity change, negative = inhibition, most hits filed as inhibitors. cell surface uPA generation assay, qHTS. AID 540303, 2011; active = well fitted inhibition curve with a large enough effect; inconclusive = small, poorly fitted or top-dose-only effect; inactive = no such curve, though single readings can be large or run the other way; tested in mouse RAW 264.7 cells; also: potency is read from the fitted curve at half-maximal effect; % is scaled to controls: 0 for no effect and ±100 for the full control effect; nearly all actives have a fitted effect of over 55% in size
TRPV1 potentiator = HTS Assay for Compounds that Act as Potentiators of the Vanilloid Receptor 1. potentiation, % at 8.33 µM. TRPV1-expressing cells, Fluo-8 calcium influx, capsaicin EC20 potentiation. 320,000 compounds, 0.02% hits. AID 540277, 2011; in the data active = potentiation above about 80%; inconclusive = between about 30% and that limit; also: 0% is about no effect
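Fluo-8 calcium influx in TRPV1-expressing cells, kinetic read (ex 480/em 520 nm). Compound added and read 3 min for agonist activity, followed by capsaicin at EC20 final and 2 min further read for enhancement.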
RORg inh = qHTS for inhibitors of ROR gamma transcriptional activity; 310,000 compounds, 5.4% hits; Nuclear receptor ROR-gamma (Mus musculus), P51450; Drosophila S2 Gal4-RORgamma UAS-luciferase reporter, 20 h; Potency, µM (top dose mostly 53.6 µM), for the others: top-dose activity change, negative = inhibition, actives largely listed as inhibitors; also: potency is read from the fitted curve at half-maximal effect; % is scaled to controls: 0 for no effect and ±100 for the full control effect; nearly all actives have a fitted effect of over 60% in size
Target sequence (P51450 whole entry, looked up, the tested form may be a part): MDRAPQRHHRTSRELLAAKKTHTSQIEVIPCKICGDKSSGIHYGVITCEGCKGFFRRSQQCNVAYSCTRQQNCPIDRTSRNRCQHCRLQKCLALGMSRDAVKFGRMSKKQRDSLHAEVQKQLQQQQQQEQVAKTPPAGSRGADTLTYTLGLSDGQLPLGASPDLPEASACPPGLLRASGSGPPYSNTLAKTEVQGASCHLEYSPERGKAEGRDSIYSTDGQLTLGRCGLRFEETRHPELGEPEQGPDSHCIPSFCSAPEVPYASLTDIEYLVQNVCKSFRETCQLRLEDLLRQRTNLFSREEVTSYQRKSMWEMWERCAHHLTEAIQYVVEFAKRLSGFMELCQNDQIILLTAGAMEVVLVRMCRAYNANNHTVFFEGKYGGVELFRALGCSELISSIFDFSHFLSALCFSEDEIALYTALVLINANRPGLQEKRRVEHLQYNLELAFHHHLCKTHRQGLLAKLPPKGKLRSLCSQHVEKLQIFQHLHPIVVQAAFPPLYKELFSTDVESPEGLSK
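Stable Schneider cell line, Gal4 DNA-binding domain fused to ROR gamma, UAS-luciferase. Cmpd 1 hr RT → CuSO4 700 uM final → 20 hr RT → luciferase reagent 10 min → luminescence.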
* hit, by the source's call; [ ] = dose if it differs, or a comment. Unless noted, calls follow the shape of the dose curve; as a rule, active = well fitted curve in the direction sought with a large enough effect; inconclusive = small, poorly fitted or top-dose-only effect, or another doubt; inactive = no such curve, though single readings can be large; an effect the other way counts as inactive or inconclusive.

Screening O=C(NC1CCCCC1)c1ccc(CNc2nc(=S)[nH]c3ccccc23)cc1 returned Gal4-VP16 FLuc 2%, TRPV1 ag -1, uPA surface inh -5%, TRPV1 potentiator 3 and RORg inh 13µM*.
`COc1ccc(CCNC(=O)C(=O)NCC2OCCN2S(=O)(=O)c2ccc(Br)cc2)cc1OC` (configuration not stated) gave Gal4-VP16 FLuc 7.9µM*, TRPV1 ag 0, uPA surface inh -3%, TRPV1 potentiator 1 and RORg inh inconclusive.
Screening O=S(=O)(c1ccc(NC(=S)N/N=C/c2ccc(N3CCOCC3)cc2)cc1)N1CCOCC1 returned Gal4-VP16 FLuc 6.3µM*, TRPV1 ag 3, uPA surface inh 0%, TRPV1 potentiator -3 and RORg inh inconclusive.
Screening Oc1ccccc1C=NNC(=S)Nc1ccc(F)cc1 returned uPA surface inh -18%.
`CC(C)(C)C(=O)Nc1ncc(C(F)(F)F)cc1Cl` gave Gal4-VP16 FLuc 20%, TRPV1 ag -4, uPA surface inh 0%, TRPV1 potentiator -1 and RORg inh 31%.
For Cc1ccc(-n2c(-c3ccncc3)n[nH]c2=S)cc1 the results were Gal4-VP16 FLuc -7%, TRPV1 ag 11, uPA surface inh -3%, TRPV1 potentiator -22 and RORg inh 11µM*.
Screening O=C1C(=O)N(CC2CCCO2)C(c2ccco2)/C1=C(/O)c1ccc(F)cc1 (configuration not stated) returned Gal4-VP16 FLuc 2%[10 µM], TRPV1 ag 0, uPA surface inh -1%, TRPV1 potentiator 4 and RORg inh 3%.
`CCOC(=O)CCN1C(=O)[C@H]2[C@H]3[C@H](O)[C@H](O)C/C(=N/NC(=O)OCc4ccccc4)[C@H]3CC[C@@H]2C1=O` gave Gal4-VP16 FLuc -11%[10 µM] and RORg inh 16%[10 µM].
Screening CCOC(=O)C1CCN(C(=S)Nc2cccc(C)c2)CC1 returned Gal4-VP16 FLuc inconclusive, TRPV1 ag 1, uPA surface inh 2%, TRPV1 potentiator -1 and RORg inh -41%.
Screening CNC(=S)NNC(=O)CSCc1c(Cl)cccc1Cl returned Gal4-VP16 FLuc 20µM*, TRPV1 ag -1, uPA surface inh 1%, TRPV1 potentiator 7 and RORg inh 11µM*.
CC1(CC(=O)NNC(=O)Nc2ccccc2)OCCCO1 was read as Gal4-VP16 FLuc 3%, TRPV1 ag -2, uPA surface inh 0%, TRPV1 potentiator 11 and RORg inh -20%.
`Cc1ccc(NC(=S)NC(=O)C2CC2)c(C)c1` gave Gal4-VP16 FLuc 7.1µM*, TRPV1 ag 11, uPA surface inh -1%, TRPV1 potentiator -14 and RORg inh 5µM*.
Screening O=C(N/N=C/c1ccc(-c2ccc([N+](=O)[O-])cc2)o1)[C@H]1C[C@@H]1c1ccccc1 returned Gal4-VP16 FLuc -4%, TRPV1 ag 11, uPA surface inh -1%, TRPV1 potentiator -1 and RORg inh 17%.
Screening Oc1ccccc1/C=N/Nc1nn[nH]n1 returned Gal4-VP16 FLuc -1%, TRPV1 ag -3, uPA surface inh -5%, TRPV1 potentiator -22 and RORg inh inconclusive.
`Cc1cccc(N2CCN(C(=O)c3cc(C)oc3C)CC2C)c1` (configuration not stated) gave Gal4-VP16 FLuc 5%, TRPV1 ag 29, uPA surface inh -5%, TRPV1 potentiator -30 and RORg inh 0%.
`Cc1cc(/C=N/n2cnnc2)c(C)n1-c1ccc(OCc2ccc(Cl)cc2)cc1` gave Gal4-VP16 FLuc inconclusive, TRPV1 ag 3, uPA surface inh -9%, TRPV1 potentiator 4 and RORg inh 2.8µM*.
Screening O=c1[nH]c2ccc(Cl)cc2c(-c2ccccc2)c1SC(=S)N1CCOCC1 returned Gal4-VP16 FLuc 4.5µM*, TRPV1 ag -2, uPA surface inh 0%, TRPV1 potentiator 1 and RORg inh 1µM*.
For CCn1c(NCc2ccc(N(C)C)cc2)nc2ccccc21 the results were Gal4-VP16 FLuc 0%, TRPV1 ag 1, uPA surface inh 3%, TRPV1 potentiator 12 and RORg inh -25%.
`Cc1nn(-c2ccccn2)c2c1C(c1ccccc1Cl)C1=C(N2)c2ccccc2C1=O` (configuration not stated) gave Gal4-VP16 FLuc inconclusive, TRPV1 ag 2, uPA surface inh -1%, TRPV1 potentiator -11 and RORg inh 2.8µM*.
